# Rows were chosen to be rich in hits. Some 7.2% of all compounds tested hit in one or more screens of this group.
# SNCA expr inh: reduces expression of the alpha-synuclein gene; hit rate 0.17% among 140,000; HEK-293 SNCA-luciferase knock-in, luminescence, 24 h; Potency, µM (titrated, usually from 57.2 µM), most hits filed as inhibitors; note: nearly all actives have a fitted effect of over 45% in size
# HEK293 viab: counter-screen for SNCA expression inhibitors: cell viability | HEK-293-SNCA-luc viability, GF-AFC fluorescence, 24 h | Potency, µM (series often up to 57.1 µM), most hits filed as cytotoxic | hit rate 0.12% among 150,000; note: nearly all actives have a fitted effect of over 30% in size
#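 Cytotoxicity counterscreen: after 24 h compound treatment of genome-edited SNCA-luciferase HEK-293 cells, live-cell protease substrate GF-AFC read by fluorescence after 30 min; activity scaled between DMSO (0%) and medium-only (-100%), curves Hill-fitted.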
# HEK cytotox: kills HEK 293 cells | HEK 293 viability, ATP luminescence (CellTiter-Glo), 48-72 h | hit rate 6.6% among 94,000 | Potency, µM (highest dose often 115 µM), hits mostly inhibitors | AID 1345083; note: nearly all actives have a fitted effect of over 60% in size
#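 Read-out: CellTiter-Glo ATP luminescence. Cells: HEK 293, 250 cells/well. Exposure: 48 or 72 hr, 37 degree Celsius.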
# FLuc inh: Photinus pyralis luciferase inhibition; Potency, µM (series often up to 115 µM), usual class: inhibitors; AID 1347043; hit rate 2.5% among 76,000; purified P. pyralis luciferase, luminescence, biochemical; note: nearly all actives have a fitted effect of over 65% in size
# Target sequence (P08659 whole entry, looked up): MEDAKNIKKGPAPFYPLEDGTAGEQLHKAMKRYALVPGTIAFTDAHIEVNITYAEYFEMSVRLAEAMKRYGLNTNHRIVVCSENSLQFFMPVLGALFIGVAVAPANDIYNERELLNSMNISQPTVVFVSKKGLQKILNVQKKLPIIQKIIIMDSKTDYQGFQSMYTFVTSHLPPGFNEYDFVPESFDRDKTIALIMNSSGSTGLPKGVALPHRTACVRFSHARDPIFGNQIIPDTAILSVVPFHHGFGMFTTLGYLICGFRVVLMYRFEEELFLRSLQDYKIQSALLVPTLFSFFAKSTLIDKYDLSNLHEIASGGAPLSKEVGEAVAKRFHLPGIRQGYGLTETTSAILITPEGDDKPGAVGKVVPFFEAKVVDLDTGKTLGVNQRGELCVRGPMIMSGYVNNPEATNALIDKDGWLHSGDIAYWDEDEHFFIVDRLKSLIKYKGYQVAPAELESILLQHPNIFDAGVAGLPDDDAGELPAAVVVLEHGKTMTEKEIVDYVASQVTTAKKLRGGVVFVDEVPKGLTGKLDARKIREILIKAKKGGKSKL
#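 Inhibitors were tested against purified firefly luciferase in a biochemical, low-substrate format (both substrates at 10uM) and luminescence measured with a CCD imager.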
# NPR1 antag: human Npr1 receptor antagonism. P16066. HEK293 hNpr1 GloSensor cGMP, ANP-stimulated luminescence. Potency, µM (series often up to 46.3 µM), usual class: inhibitors. hit rate 1.6% among 76,000; calls by dose curve; note: nearly all actives have a fitted effect of over 60% in size
#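 Compound pre-incubated 30 min at room temperature on GloSensor-loaded HEK293 cells stably carrying hNpr1 and the pGS-40F cGMP biosensor. Stimulation uses hNppA at 0.1 nM final; luminescence is taken at baseline and 20 min post-agonist.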
# NIH3T3 tox: cytotoxic compounds in NIH 3T3 cells | NIH 3T3 viability, CellTiter-Glo ATP luminescence, 48-72 h | Potency, µM (top dose mostly 96.7 µM), usual class: inhibitors | AID 1345082 | hit rate 4.3% among 94,000; note: nearly all actives have a fitted effect of over 55% in size
#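 Cytotoxicity was measured by CellTiter-Glo ATP luminescence after 48 or 72 h compound exposure at 37 °C. Mouse NIH 3T3 fibroblasts were seeded at 400 cells/well and dosed by 23 nL pin transfer.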
# Hits are given with their value; . = inactive; ? = inconclusive; / = not tested or not shown; [ ] = another dose, or the depositor's remark. Unless noted, calls come from the whole dose curve; as a rule, active = well fitted curve in the direction sought with a large enough effect; inconclusive = small, poorly fitted or top-dose-only effect, or another doubt; inactive = no such curve, though single readings can be large; an effect the other way counts as inactive or inconclusive.
SMILES,SNCA expr inh,HEK293 viab,HEK cytotox,FLuc inh,NPR1 antag,NIH3T3 tox
N#Cc1ccc(CN2CCc3ncc(C(=O)NCCOc4ccccc4)n3CC2)cc1,.,.,71µM,.,?,?
COc1cccc(CNC(=O)C2CCN(C(=O)c3ncn4c3COC(c3ccccc3)C4)CC2)c1 (stereo unspecified),.,.,.,22µM,.,.
O=C(NC1CCCCC1)C1CCCN(Cc2cccc(-c3cccs3)c2)C1 (stereo unspecified),.,.,?,/,/,28µM
COc1ccccc1NC(=O)N1CCC(Oc2ncccc2C(=O)N2CCOCC2)C1 (stereo unspecified),.,.,.,.,.,.
CCOc1ccc(-c2cc3c(=O)n(CCNC(=O)Cc4ccccc4C)ccn3n2)cc1,.,.,?,?,.,.
Cc1noc(C)c1CC(=O)N1CCC(c2noc(-c3cnccn3)n2)C1 (stereo unspecified),.,.,.,.,.,.
CC1=C[C@@H](CNC(=O)COCC(=O)O)[C@H](C(C)C)C[C@H]1Cc1nc2c(C)cccc2[nH]1,.,.,.,.,.,.
COc1ccc(-c2nc(N3CCOCC3)cc3c2CN(Cc2ccccc2)C3=O)cc1,.,.,?,?,.,?
COc1ccc(C(=O)NCCn2ccn3nc(-c4cccc(OC)c4)cc3c2=O)cc1,.,.,?,.,.,?
Cc1cc(NC(=O)C2CCN(C(=O)c3ncn4c3COC(c3ccc(F)cc3)C4)CC2)ccc1F (stereo unspecified),?,?,.,22µM,.,.
COCCn1cnc2ccc(-c3ccc4c(ccn4C)c3)nc2c1=O,.,.,?,?,.,44.7µM
CC(=O)N1CCC(N2CCOC[C@H]2c2ncc(-c3cccnc3)[nH]2)CC1,.,.,.,.,.,.
CNC(=O)c1cccc2c1CCN2C(=O)Nc1ccc(F)cc1,?,.,.,0.708µM,11.2µM,.
O=C(NC1CCN(c2cc(-c3ccc(Cl)cc3)[nH]n2)C1)c1ccc(Br)cc1 (stereo unspecified),.,.,?,.,.,?
COCCN1CCOc2nc(-c3ccc(C(=O)N(C)C)cc3)ncc2C1=O,.,.,.,.,.,?
O=C(Nc1ccccc1)NC1CCCN(Cc2ccc(-c3cncnc3)cc2)C1 (stereo unspecified),?,.[12.5 µM],?,/,/,.
O=C(Nc1ccc2c(c1)CN(Cc1ccc(Cl)cc1)C(=O)CO2)c1ccc(F)cc1F,.,.,79µM,.,.,?
O=C1CO[C@H]2CCN(Cc3ccccc3O)CC[C@@H]2N1c1ccccc1,.,.,.,.,.,?
O=C1NC(=NC2CCCCC2)C2(CCN(Cc3cccnc3)C2)N1c1cc(F)cc(F)c1 (stereo unspecified),.,.,.,/,/,35µM
Cc1ccc(Nc2ccnc(N3CCC(C(=O)NCc4ccc5c(c4)OCO5)CC3)n2)cc1,.,.[12.5 µM],?,/,/,17.8µM
c1csc(-c2nc3nccc(-c4ccncc4)n3n2)c1,.,.,.,.,.,.
O=C(Nc1ccc(Cl)cc1)N1CCCN(c2ccc3nnc(-c4ccccc4)n3n2)CC1,/,/,?,/,/,28.2µM
Cc1ccccc1NC(=O)Cn1ccn2nc3c(c2c1=O)CCCCC3,.,.,.,?,.,.
CC1=C[C@@H](CNC(=O)COc2ccccc2)[C@H](C(C)C)C[C@H]1CC(=O)NCCN(C)C,?,.,?,.,.,?
COc1ccc(Nc2cnc3ccc(-c4ccc(OC)c(OC)c4)nn23)cc1,.,.,?,17.8µM,.,14.1µM
SMILES,SNCA expr inh,HEK293 viab,HEK cytotox,FLuc inh,NPR1 antag,NIH3T3 tox
CC(Oc1ccccc1)C(=O)N1CC(Oc2ccc(-c3nc(-c4ccccc4)no3)cc2)C1 (stereo unspecified),.,.,?,/,/,?
CC(C)N[C@H]1CC(C)(C)[C@@H]2C[C@@](C)(O)CC[C@]12CCC(=O)NCCc1c[nH]c2ccccc12,.,.,?,.,.,?
Cn1cc(CN2CCC(C(O)c3cccnc3)CC2)c(-c2ccc(C3CCCCC3)cc2)n1 (stereo unspecified),.,.,79.4µM,.,.,79.4µM
O=C(Cc1ccccc1)NC1CCCc2c1[nH]c1ccccc21 (stereo unspecified),.,.,?,.,.,22µM
O=S(=O)(c1ccc2c(c1)CCC2)N1CCCCC1c1nc(CCOCC2CC2)no1 (stereo unspecified),.,.,40µM,.,.,28µM
COc1ccc(CNC(=O)c2cc(-c3ccc(C(F)(F)F)cc3)nc3c2cnn3C)cc1,/,/,.,/,/,?
CN1CCOc2c(C(=O)NCCc3cnc[nH]3)cc(-c3ccccc3F)cc21,.,.,89µM,.,.,?
COc1ccc(-c2cn3cc(C(=O)NCC4CC4)nc3s2)cc1,.,.,63µM,/,/,50µM
COc1ncccc1C(=O)N1CCc2onc(-c3cccc4ccccc34)c2C1,.,.,?,.,.,.
COc1ccc(-c2ccc(C(=O)N3CCN(C(=O)c4ccc(C)cc4)CC3)cc2)nn1,/,/,.,/,/,.
Fc1cccc(CN2CCO[C@@H](COc3ccccn3)[C@@H]2c2ccccc2)c1,.,.,?,/,/,35µM
Cn1ncc2c(C(=O)NCC#N)cc(-c3ccc(F)cc3)nc21,/,/,?,/,/,35.5µM
CC1(C)NC(=O)N(CC(=O)N[C@H](Cc2ccccn2)C2CC(O)C2)C1=O (stereo partly specified),.,.,.,.,.,.
O=c1[nH]c(N2CCOCC2)nc2c1CCN(Cc1ccc(Cl)cc1F)CC2,.,.,?,.,.,?
O=[S+]([O-])(NC1CCN(Cc2ccc(-c3ccsc3)cc2)C1)c1cccc(C(F)(F)F)c1 (stereo unspecified),?,.,28µM,/,/,16µM
Cc1cc(C)n(CCCN(C)Cc2cc3n(n2)CCNC3)n1,.,.,.,.,.,.
CCN1c2cc(C(=O)Nc3cccc(C)c3)ccc2C(=O)N2CCCCC21 (stereo unspecified),.,.[12.5 µM],32µM,.,.,35µM
Cc1noc(C)c1C(=O)N1CCCCC1c1nc(CCOCC2CCCC2)no1 (stereo unspecified),.,.[12.5 µM],?,.,.,?
O=C(O)c1ccnc(-c2ccnc(NCC(O)c3ccccc3Cl)n2)c1 (stereo unspecified),?,.,.,32µM,.,.
COc1ccc(-c2cn3cc(C(=O)N(C)C)nc3s2)cc1,.,.,?,/,/,89µM
O=C(CC(c1cccc([N+](=O)[O-])c1)c1cn(Cc2ccc(F)cc2)c2ccccc12)N1CCCC1 (stereo unspecified),.,.,?,.,.,?
Cc1noc([C@@H]2CN(C(=O)CC3CCCC3)C[C@H]2CO)n1,.,.,.,.,.,.
CCOc1ccccc1C(=O)N1CCC(Oc2nccnc2N(C)C)C1 (stereo unspecified),.,.,?,32µM,.,.
Cc1ccccc1-c1noc(-c2ccc(N3CCN(C)CC3)c([N+](=O)[O-])c2)n1,.,.,/,/,/,/
COc1cccc(C(=O)N2CCC3(CC2)CC(c2cccc(C(F)(F)F)c2)=NO3)c1,/,/,45µM,/,/,?

# Assay outcomes from PubChem BioAssay.
